The text below walks through data of article PMC7862700, “An all-to-all approach to the identification of sequence-specific readers for epigenetic DNA modifications on cytosine”.

Common to all, as to experiment: DAPPL (digital affinity profiling via proximity ligation, sequencing); 10 mM Tris-HCl pH 7.5, 50 mM NaCl, 1 mM DTT, 4% glycerol, room temperature, 30 min; GST-TFs on glutathione beads, 16-mer random dsDNA library, 0.1% formaldehyde crosslink after washing; high values mean tight binding
One assay deals with T1, FLI1 (Homo sapiens, UniProt Q01543 1-452).
T1 sequence: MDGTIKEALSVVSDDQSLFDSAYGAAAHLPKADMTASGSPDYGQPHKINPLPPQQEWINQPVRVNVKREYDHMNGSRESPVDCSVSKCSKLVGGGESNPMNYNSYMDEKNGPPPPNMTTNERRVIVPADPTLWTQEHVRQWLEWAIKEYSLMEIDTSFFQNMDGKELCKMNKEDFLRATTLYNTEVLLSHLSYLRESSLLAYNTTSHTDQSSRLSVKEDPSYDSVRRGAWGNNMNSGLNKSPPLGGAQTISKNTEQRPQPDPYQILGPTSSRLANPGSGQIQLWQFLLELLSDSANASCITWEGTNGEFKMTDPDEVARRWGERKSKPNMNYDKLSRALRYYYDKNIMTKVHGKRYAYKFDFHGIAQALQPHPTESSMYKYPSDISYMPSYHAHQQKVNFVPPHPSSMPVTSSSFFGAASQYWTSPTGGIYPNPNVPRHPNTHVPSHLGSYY
Particulars: protein: recombinant; tags: N-terminal GST; dsDNA, one strand shown. The essentials:
(§1)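 Yeast served to express human transcription factors as GST fusions, which were then captured on glutathione beads and labelled with DNA barcodes. Pooled with a tag-only sample, they were incubated with 200 nmole of a 16-mer random double-stranded DNA library for 30 min at room temperature in Tris/NaCl/DTT/glycerol buffer, washed, crosslinked with 0.1% formaldehyde, ligated by proximity, amplified by PCR and sequenced. Dividing each hexamer's read frequency for a factor by its frequency for the tag-only sample gives the binding signal.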

Another assay deals with T2, ELK1 (Homo sapiens, UniProt P19419 1-428).
T2 sequence: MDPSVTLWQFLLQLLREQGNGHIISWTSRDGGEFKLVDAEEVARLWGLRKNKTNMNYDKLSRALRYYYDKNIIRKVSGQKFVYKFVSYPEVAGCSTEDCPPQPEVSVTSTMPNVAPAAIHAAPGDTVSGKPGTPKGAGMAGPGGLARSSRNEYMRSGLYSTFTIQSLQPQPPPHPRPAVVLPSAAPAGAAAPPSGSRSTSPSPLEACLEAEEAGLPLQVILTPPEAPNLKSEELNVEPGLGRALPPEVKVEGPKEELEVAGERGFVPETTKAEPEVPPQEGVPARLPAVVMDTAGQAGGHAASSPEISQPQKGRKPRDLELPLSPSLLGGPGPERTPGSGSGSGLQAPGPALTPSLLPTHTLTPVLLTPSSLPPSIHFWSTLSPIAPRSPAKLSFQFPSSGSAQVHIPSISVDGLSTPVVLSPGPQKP
Conditions: protein: recombinant; tags: N-terminal GST; dsDNA, one strand shown. The essentials: as §1

The next assay has as its target T3, GABPA (Homo sapiens, UniProt Q06546 1-454).
T3 sequence: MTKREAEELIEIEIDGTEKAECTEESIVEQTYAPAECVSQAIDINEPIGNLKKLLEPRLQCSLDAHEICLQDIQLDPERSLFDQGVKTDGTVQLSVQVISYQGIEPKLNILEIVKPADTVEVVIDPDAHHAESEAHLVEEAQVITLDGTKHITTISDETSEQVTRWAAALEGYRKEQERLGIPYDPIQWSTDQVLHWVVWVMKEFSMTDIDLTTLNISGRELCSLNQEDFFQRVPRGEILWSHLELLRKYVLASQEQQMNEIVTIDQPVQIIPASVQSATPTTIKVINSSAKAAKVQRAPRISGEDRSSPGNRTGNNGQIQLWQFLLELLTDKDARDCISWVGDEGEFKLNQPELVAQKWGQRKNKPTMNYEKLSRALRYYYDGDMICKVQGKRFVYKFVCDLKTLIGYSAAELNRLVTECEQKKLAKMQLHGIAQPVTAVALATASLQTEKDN
Particulars: protein: recombinant; tags: N-terminal GST; dsDNA, one strand shown. An outline of the steps: as §1

A further assay addresses T4, ERG (Homo sapiens, UniProt P11308 1-479).
T4 sequence: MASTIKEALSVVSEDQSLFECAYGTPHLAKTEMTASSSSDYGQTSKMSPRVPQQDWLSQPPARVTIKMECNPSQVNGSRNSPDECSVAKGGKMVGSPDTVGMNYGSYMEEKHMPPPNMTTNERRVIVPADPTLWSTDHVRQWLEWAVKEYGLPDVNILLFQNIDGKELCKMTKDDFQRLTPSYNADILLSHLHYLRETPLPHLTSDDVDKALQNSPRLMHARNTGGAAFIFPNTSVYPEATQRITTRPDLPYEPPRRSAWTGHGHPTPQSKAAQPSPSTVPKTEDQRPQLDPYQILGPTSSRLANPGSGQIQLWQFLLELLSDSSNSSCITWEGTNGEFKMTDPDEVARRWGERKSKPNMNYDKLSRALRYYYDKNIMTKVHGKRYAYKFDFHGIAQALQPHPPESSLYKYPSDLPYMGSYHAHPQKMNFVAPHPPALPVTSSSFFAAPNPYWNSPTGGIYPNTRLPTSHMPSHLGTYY
Particulars: protein: recombinant; tags: N-terminal GST; dsDNA, one strand shown. The essentials: as §1

A further assay deals with ELF1 (Homo sapiens, UniProt P32519 1-619). Particulars: protein: recombinant; tags: N-terminal GST; dsDNA, one strand shown. The essentials: as §1
ELF1, sequence (P32519 whole entry): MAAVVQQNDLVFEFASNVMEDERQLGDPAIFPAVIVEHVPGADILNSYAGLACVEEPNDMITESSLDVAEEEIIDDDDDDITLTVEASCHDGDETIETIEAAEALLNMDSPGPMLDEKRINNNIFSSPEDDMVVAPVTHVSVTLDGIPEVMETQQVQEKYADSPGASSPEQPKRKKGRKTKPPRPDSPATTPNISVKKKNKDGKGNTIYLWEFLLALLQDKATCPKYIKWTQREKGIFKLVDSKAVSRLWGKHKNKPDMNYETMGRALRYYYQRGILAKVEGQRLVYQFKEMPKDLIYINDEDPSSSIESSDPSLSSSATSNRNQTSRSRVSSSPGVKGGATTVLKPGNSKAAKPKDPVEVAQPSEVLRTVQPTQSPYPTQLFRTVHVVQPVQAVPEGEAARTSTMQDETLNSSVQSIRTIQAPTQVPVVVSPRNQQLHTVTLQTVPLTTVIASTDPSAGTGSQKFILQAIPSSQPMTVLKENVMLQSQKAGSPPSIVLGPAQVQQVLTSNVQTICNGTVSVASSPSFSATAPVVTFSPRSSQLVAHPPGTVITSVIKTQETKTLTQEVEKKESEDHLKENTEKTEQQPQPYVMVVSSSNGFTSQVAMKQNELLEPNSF
For another assay, the target named is T5, EHF (Homo sapiens, UniProt Q9NZC4 1-300).
T5 sequence: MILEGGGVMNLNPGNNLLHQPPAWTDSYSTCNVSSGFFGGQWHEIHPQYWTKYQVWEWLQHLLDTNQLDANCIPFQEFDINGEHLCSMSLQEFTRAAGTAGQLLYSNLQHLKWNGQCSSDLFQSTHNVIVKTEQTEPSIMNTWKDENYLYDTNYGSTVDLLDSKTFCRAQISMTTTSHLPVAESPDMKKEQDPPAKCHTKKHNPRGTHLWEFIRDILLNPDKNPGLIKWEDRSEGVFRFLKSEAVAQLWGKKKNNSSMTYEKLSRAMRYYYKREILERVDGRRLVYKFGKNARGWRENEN
Particulars: protein: recombinant; tags: N-terminal GST; dsDNA, one strand shown. An outline of the steps:
as §1

The next assay concerns the target SPI1 (Homo sapiens, UniProt P17947 1-270). Conditions: protein: recombinant; tags: N-terminal GST; dsDNA, one strand shown. An outline of the steps: as §1
In another assay the target is SPIB (Homo sapiens, UniProt Q01892 1-262). Particulars: protein: recombinant; tags: N-terminal GST; dsDNA, one strand shown. An outline of the steps: as §1
SPIB, sequence (Q01892 whole entry): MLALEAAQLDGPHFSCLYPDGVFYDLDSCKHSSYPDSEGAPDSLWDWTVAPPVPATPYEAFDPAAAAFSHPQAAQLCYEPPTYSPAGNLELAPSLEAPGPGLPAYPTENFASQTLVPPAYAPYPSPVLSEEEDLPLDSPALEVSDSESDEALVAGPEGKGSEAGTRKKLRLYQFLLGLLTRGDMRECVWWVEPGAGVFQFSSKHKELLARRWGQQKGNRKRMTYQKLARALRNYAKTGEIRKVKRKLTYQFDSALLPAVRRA
The target in another assay is T6, ELK3 (Homo sapiens, UniProt P41970 1-407).
T6 sequence: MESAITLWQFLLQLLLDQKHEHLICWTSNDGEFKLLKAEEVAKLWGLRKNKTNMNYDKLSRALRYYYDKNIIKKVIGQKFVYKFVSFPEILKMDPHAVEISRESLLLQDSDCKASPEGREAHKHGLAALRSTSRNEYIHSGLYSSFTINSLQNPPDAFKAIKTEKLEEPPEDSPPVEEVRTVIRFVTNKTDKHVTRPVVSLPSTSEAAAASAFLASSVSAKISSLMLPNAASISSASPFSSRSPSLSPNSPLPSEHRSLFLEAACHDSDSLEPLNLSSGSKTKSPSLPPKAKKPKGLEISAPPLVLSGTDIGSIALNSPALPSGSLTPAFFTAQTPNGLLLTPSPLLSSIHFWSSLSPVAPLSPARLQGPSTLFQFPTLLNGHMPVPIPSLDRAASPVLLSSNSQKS
Conditions: protein: recombinant; tags: N-terminal GST; dsDNA, one strand shown. An outline of the steps:
as §1

The target in another assay is T7, FEV (Homo sapiens, UniProt Q99581 1-238).
T7 sequence: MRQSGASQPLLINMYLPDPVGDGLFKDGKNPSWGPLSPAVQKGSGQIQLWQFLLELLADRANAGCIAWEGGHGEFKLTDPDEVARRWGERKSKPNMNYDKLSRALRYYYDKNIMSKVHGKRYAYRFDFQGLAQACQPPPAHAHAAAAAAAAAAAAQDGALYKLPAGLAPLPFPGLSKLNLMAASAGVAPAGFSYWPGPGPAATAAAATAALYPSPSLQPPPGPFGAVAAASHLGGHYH
Particulars: protein: recombinant; tags: N-terminal GST; dsDNA, one strand shown. The essentials: as §1

A further assay has as its target ETV5 (Homo sapiens, UniProt P41161 1-510). Conditions: protein: recombinant; tags: N-terminal GST; dsDNA, one strand shown. An outline of the steps: as §1
The target in another assay is HSF1 (Homo sapiens, UniProt Q00613 1-529). Conditions: protein: recombinant; tags: N-terminal GST; chain copies: 3; dsDNA, one strand shown. An outline of the steps: as §1
HSF1, sequence (Q00613 whole entry): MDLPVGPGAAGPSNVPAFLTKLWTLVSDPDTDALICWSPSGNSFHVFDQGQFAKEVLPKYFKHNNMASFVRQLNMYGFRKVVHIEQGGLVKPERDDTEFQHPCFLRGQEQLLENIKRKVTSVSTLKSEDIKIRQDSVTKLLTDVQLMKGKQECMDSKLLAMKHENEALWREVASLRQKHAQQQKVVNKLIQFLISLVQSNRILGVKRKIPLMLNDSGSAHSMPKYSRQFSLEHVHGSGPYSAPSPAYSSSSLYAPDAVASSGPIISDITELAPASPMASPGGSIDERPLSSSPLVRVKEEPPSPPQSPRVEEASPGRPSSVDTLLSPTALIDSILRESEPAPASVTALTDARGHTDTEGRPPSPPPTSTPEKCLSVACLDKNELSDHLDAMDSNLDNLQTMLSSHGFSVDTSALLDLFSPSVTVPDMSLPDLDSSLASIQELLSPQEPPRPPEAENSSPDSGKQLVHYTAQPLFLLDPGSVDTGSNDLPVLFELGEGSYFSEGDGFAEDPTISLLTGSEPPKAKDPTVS
Another assay has as its target T8, SPIC (Homo sapiens, UniProt Q8N5J4 1-248).
T8 sequence: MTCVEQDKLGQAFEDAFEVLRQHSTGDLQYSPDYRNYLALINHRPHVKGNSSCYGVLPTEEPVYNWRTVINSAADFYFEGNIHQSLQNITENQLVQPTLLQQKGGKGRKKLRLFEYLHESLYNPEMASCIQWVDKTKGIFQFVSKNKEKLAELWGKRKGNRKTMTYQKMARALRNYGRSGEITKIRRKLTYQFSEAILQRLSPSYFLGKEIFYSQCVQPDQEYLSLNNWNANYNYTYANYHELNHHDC
Particulars: protein: recombinant; tags: N-terminal GST; dsDNA, one strand shown. The essentials:
as §1

The next assay addresses ELF4 (Homo sapiens, UniProt Q99607 1-663). Conditions: protein: recombinant; tags: N-terminal GST; dsDNA, one strand shown. The essentials: as §1
The next assay addresses T9, ELK4 (Homo sapiens, UniProt P28324-2 1-405).
T9 sequence: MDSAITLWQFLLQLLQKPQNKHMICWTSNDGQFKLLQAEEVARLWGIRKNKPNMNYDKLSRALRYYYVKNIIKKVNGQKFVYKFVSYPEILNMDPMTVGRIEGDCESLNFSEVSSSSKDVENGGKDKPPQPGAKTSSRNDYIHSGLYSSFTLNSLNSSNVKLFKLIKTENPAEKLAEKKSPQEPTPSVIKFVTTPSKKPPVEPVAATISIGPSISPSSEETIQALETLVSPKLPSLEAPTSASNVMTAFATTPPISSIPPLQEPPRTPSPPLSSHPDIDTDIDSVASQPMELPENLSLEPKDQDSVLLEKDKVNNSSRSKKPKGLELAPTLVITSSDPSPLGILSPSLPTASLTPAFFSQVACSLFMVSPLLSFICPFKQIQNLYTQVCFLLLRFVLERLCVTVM
Conditions: protein: recombinant; tags: N-terminal GST; dsDNA, one strand shown. The essentials:
as §1

Another assay concerns the target T10, ELF3 (Homo sapiens, UniProt P78545 1-371).
T10 sequence: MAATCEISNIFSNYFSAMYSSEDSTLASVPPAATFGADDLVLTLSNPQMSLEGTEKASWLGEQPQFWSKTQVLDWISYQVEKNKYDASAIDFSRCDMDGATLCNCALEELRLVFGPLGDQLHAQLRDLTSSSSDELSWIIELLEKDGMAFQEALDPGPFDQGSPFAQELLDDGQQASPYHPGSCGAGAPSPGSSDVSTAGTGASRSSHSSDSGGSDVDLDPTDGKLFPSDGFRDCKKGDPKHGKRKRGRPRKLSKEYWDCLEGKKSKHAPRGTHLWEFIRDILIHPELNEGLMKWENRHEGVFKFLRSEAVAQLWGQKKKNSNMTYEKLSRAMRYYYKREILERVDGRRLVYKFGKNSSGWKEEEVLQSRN
Conditions: protein: recombinant; tags: N-terminal GST; dsDNA, one strand shown. An outline of the steps:
as §1

The target of the next assay is CRX (Homo sapiens, UniProt O43186 1-299). Conditions: protein: recombinant; tags: N-terminal GST; dsDNA, one strand shown. The essentials:
as §1

A further assay has as its target ETV1 (Homo sapiens, UniProt P50549 1-477). Particulars: protein: recombinant; tags: N-terminal GST; dsDNA, one strand shown. The essentials:
as §1

ETV1, sequence (P50549 whole entry): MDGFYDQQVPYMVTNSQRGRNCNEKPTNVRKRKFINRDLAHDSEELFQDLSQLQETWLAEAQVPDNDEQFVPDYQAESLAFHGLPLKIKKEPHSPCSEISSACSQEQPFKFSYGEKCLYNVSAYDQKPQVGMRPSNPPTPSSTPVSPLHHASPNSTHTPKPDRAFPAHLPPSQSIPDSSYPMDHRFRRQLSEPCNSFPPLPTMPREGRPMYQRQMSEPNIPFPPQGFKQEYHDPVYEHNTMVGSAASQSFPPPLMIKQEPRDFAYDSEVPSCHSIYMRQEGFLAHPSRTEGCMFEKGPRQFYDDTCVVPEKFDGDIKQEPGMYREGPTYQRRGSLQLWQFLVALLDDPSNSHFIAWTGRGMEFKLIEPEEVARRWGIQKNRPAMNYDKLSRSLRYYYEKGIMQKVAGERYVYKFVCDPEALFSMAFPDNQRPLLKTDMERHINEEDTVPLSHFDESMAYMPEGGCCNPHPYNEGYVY
ETV5, sequence (P41161 whole entry): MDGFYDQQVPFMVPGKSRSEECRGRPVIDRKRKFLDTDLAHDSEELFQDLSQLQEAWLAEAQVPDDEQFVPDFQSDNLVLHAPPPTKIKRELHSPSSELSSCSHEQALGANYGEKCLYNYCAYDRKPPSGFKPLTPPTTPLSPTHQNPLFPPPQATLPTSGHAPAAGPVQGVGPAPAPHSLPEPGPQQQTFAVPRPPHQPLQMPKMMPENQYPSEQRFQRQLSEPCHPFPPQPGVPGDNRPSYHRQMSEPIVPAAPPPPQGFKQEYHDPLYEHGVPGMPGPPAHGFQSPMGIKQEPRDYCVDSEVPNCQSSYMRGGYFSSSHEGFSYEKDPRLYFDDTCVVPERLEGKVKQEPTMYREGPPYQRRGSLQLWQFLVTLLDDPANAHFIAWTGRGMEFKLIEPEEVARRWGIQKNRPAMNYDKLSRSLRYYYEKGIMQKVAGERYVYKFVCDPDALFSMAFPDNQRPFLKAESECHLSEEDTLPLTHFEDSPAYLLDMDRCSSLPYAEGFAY
ELF4, sequence (Q99607 whole entry): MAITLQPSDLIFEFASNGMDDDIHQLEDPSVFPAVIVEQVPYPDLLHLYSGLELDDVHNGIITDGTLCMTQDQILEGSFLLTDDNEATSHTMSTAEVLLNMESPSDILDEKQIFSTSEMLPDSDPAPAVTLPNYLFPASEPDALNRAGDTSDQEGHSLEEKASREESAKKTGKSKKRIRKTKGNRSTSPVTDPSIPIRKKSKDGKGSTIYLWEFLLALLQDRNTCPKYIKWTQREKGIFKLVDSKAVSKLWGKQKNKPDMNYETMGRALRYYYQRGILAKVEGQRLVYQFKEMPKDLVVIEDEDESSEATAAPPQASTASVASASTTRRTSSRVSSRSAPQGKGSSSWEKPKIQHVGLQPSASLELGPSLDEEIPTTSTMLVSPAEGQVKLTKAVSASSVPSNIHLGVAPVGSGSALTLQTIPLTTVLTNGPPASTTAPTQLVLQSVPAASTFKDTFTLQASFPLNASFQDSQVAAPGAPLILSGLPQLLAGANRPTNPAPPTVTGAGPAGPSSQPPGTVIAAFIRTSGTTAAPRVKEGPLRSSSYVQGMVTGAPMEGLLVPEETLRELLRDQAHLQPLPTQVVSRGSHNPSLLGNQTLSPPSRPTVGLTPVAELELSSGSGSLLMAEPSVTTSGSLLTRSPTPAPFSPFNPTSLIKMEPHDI
CRX, sequence (O43186 whole entry): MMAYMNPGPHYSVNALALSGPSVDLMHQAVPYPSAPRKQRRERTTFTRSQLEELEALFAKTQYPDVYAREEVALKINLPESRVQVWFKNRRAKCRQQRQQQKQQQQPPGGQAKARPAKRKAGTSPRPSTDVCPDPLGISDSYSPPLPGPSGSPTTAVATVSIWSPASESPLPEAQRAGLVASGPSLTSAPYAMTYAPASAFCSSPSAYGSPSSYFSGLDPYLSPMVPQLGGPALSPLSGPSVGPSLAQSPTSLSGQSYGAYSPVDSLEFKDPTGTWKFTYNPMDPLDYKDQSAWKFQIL

As to TAGCAT, the binding signal in the assay with FLI1 was 1.16 fold enrichment (6-mer frequency, TF over GST control); in the assay with ELK1, 1.15 fold enrichment (6-mer frequency, TF over GST control); in the assay with GABPA, 1.05 fold enrichment (6-mer frequency, TF over GST control); in the assay with ERG, 1.11 fold enrichment (6-mer frequency, TF over GST control); with ELF1 it was 1.17 fold enrichment (6-mer frequency, TF over GST control); in the assay with EHF, 1.14 fold enrichment (6-mer frequency, TF over GST control). Moreover, the binding signal was 1.07 fold enrichment (6-mer frequency, TF over GST control) with SPI1; 1.05 fold enrichment (6-mer frequency, TF over GST control) with SPIB; 1.13 fold enrichment (6-mer frequency, TF over GST control) in the assay with ELK3; 1.13 fold enrichment (6-mer frequency, TF over GST control) with FEV; 1.09 fold enrichment (6-mer frequency, TF over GST control) with ETV5; 1.38 fold enrichment (6-mer frequency, TF over GST control) with HSF1. In addition, the binding signal in the assay with SPIC was 1.07 fold enrichment (6-mer frequency, TF over GST control); in the assay with ELF4, 1.16 fold enrichment (6-mer frequency, TF over GST control); with ELK4, 1.16 fold enrichment (6-mer frequency, TF over GST control); with ELF3, 1.15 fold enrichment (6-mer frequency, TF over GST control); with CRX it was 1.42 fold enrichment (6-mer frequency, TF over GST control); with ETV1, 1.17 fold enrichment (6-mer frequency, TF over GST control).
